PubChem BioAssay AID651821 (The Scripps Research Institute Molecular Screening Center, 2012)
In all, about 370,000 compounds went through this assay and about 4,700 (1.3%) were called active. The list comes from a sample in which actives are over-represented; it also holds similar structures and randomly drawn compounds. A number with no mark means an inactive call.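 The calls were made as follows: active = inhibition above the plate cutoff, the mean of all test compounds on that plate plus 3 SD (cut at about 35% in these data); inactive = the rest.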

Assay: binders of r(CAG) RNA repeats, primary screen, biochemical, fluorescence (AID 651821);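 also: 0% = DMSO alone and 100% = 100 µM mitoxantrone as full dye displacement; higher means more dye released from RNA so lower well fluorescence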
Settings: r(CAG) RNA repeat, TO-PRO-1 dye displacement fluorescence; at 3 µM; active compounds read high

SMILES	inhibition
O=C(Nc1c(Cl)c(C2CC2)nn1-c1ccccc1)C(Cl)(Cl)Cl	2.42%
CC(C)CC(=O)N/C(N)=N/c1nc2ccccc2s1	0.1%
CCn1c(SCC(=O)Nc2ccc(S(=O)(=O)Nc3onc(C)c3C)cc2)nnc1-c1ccccc1	35.5% (active)
COC(=O)c1ccc(CN2C(=O)[C@]3(OCCC=C[C@H]3C)c3c(Br)cccc32)cc1	0.13%
O=C(CNS(=O)(=O)c1ccccc1F)N1CCN(c2ccccn2)CC1	-0.14%
CC(=O)N1C(=O)/C(=C2\SC(=S)N(NC(=O)c3ccc(O)cc3)C2=O)c2ccccc21	14%
COC(=O)Cc1nnn2c1[C@H](C)[C@H](c1ccccc1[N+](=O)[O-])OCC2	2.71%
Cc1ccc(-n2c(SCC(=O)Nc3cccc4ccccc34)nnc2-c2ccccn2)cc1	3.79%
Cc1ccccc1-c1ccc2c(c1)O[C@@H](CN(C)Cc1ccc(C(=O)O)cc1)[C@@H](C)CN([C@H](C)CO)S2(=O)=O	51.3% (active)
O=C(CCCN1C(=O)/C(=C\c2ccco2)SC1=S)Nc1cccc2ccccc12	40.1% (active)
O=C(CSc1nc2ccccc2n1Cc1ccccc1)NNC(=S)Nc1ccccc1	31.7%
COc1ccc(CC(N)c2csc(NC(=O)Nc3ccc(C(C)C)cc3)n2)cc1 (stereo not drawn)	30.9%
Cc1noc(C)c1C(=O)N1CCC1(C)C(=O)NS(=O)(=O)c1ccc(C#N)cc1 (stereo not drawn)	0.97%
COC(=O)[C@]12C[C@H](CC(=O)NCC34CC5CC(CC(C5)C3)C4)C(=O)N(Cc3ccc(Cl)cc3Cl)C1=C[C@H](COCc1ccccc1)O[C@@H]2C	10.5%
Cc1c(C(C)c2ccccc2O)[nH]c2ccccc12 (stereo not drawn)	4.84%
O=C(NCc1ccc(Cl)cc1)C1CCCN(c2nc3ccccc3o2)C1 (stereo not drawn)	5.58%
COC(=O)c1c(-c2ccc(OC)cc2)c2c(c3c4cc(OC)ccc4n(S(=O)(=O)c4ccc(F)cc4)c13)C(=O)N(C)C2	14.1%
CCOc1ccccc1Nc1nnc(SCc2ccc(C(=O)OC)o2)s1	0.96%
COc1cc(NS(=O)(=O)c2ccc(N/C=C(\C=O)c3nc4cc(Cl)ccc4o3)cc2)nc(OC)n1	60.3% (active)
COc1cc(C(=O)Nn2c(CC(C)C)nc3ccccc3c2=O)cc(OC)c1OC	-4.74%
Cc1ccc(C(=O)C2CCN(CC(=O)NCCC(C)C)CC2)cc1	-4.12%
CN1C(=O)c2cc(NS(C)(=O)=O)ccc2OC[C@@H]2O[C@@H](CC(=O)NCc3ccc(-c4ccccc4)cc3)CC[C@H]21	4.86%
CCCC[C@H](C(=O)N(CC)c1ccccc1)[C@@H](O)c1ccc2ccccc2c1	4.92%
COc1cc(/C=C/C(=O)O)cc(S(=O)(=O)Nc2ccccc2C(=O)NCCc2ccccc2)c1OC	31.7%
C[C@H](C(=O)N(C)c1ccccc1)[C@@H](O)c1ccc2ccccc2c1	1.73%
O=C(CCn1nnc2ccccc2c1=O)N[C@@H](Cc1c[nH]c2ccccc12)C(=O)O	2.19%
COC(=O)C[C@@H]1CC[C@@H]2[C@H](COc3ccc(NC(=O)c4cccc(F)c4)cc3C(=O)N2C)O1	-0.86%

SMILES	inhibition
O=C(CCCN1C(=O)c2cccc3cccc(c23)C1=O)N1CCN(Cc2ccc3c(c2)OCO3)CC1	-5.35%
C[C@H](CO)N1C[C@H](C)[C@@H](CN(C)C(=O)Nc2ccccc2F)OCc2cn(nn2)CCCC1=O	0.24%
Cc1ccc(N)cc1CN1CCN(c2ncc(Cc3ccccc3)cn2)CC1	3.17%
O=c1c(-c2ccc3c(c2)OCCO3)c(C(F)(F)F)oc2cc(O)cc(O)c12	22.9%
CCOC(=O)[C@]12CCCCC/C=C\1N(Cc1ccc(OC)cc1)C(=O)[C@H]2CC(=O)N1CCOCC1	4.38%
Cc1ccccc1Nc1nc(N)nc(COC(=O)CCC(=O)c2ccc(F)cc2)n1	0.17%
CN(C)S(=O)(=O)c1cccc(-c2nn(-c3ccccc3)cc2/C=C2\SC(=S)N(CC(=O)O)C2=O)c1	63.9% (active)
FC(F)(F)c1cccc(Cn2ccc3ccc(-c4ccc5ccn(Cc6ccccc6)c5c4)cc32)c1	11%
O=C(NCCc1c[nH]c2ccccc12)OCc1cn(-c2c(F)cccc2F)nn1	0.36%
O=C(CCC1CCN(C(=O)c2cccc(Cl)c2F)CC1)Nc1ccccc1	-5.06%
O=C(CN1CCCc2ccccc21)NCc1ccc(F)cc1	5.24%
CC(=O)O[C@@]1(C(C)=O)CCC2[C@H]3C=C(C)C4=CC(=O)CC[C@@]4(C)C3CC[C@]21C (stereo partly drawn)	1.96%
O=C(O)c1[nH]c2ccccc2c1C(c1cccc(O)c1)c1c(C(=O)O)[nH]c2ccccc12	61.1% (active)
Cc1ccc(N(CCC(=O)O)S(=O)(=O)c2cccc(C(F)(F)F)c2)cc1	5.06%
Cc1ccc(/C=C/C(=O)Nc2ccc([N+](=O)[O-])c(NC(=O)/C=C/c3ccc(C)o3)c2)o1	51% (active)
Cc1ccccc1NC(=O)COC(=O)c1ccc(Sc2ncn[nH]2)c([N+](=O)[O-])c1	6.52%
CCc1ccccc1OCC(=O)Nc1ccc(C)c(S(=O)(=O)N2CCCCCC2)c1	3.67%
N#Cc1c(-c2ccccc2)nc(SCc2ccc([N+](=O)[O-])cc2)[nH]c1=O	74% (active)
O=C(/C=C/c1cn(-c2ccccc2)nc1-c1ccc2c(c1)OCCO2)NCCCN1CCOCC1	-0.21%
O=C(N/N=C/c1cccnc1)c1cc2ccccc2cc1O	46.1% (active)
CCOC(=O)c1nnn(CC(=O)Nc2cccc(F)c2)c1C(=O)OCC	-2.22%
Cc1ccc(S(=O)(=O)N/N=C(\c2ccccc2)C2CC2)cc1	-0.89%
COc1ccc(CN2C/C(=C/c3ccccc3)N3C(=O)C[C@@H](c4ccccc4)N=C23)c(OC)c1	2.75%
Cc1cc(C)c2nc(-c3ccco3)cc(C(=O)O)c2c1	67.3% (active)
CCCn1c(C)cc(-c2csc(NC(=O)CCc3nc4ccccc4c(=O)[nH]3)n2)c1C	24.8%
CC(Oc1ccc2c(-c3ccccc3)cc(=O)oc2c1)C(=O)NC(Cc1c[nH]c2ccccc12)C(=O)O (stereo not drawn)	42.8% (active)
